Parasite growth, % of DMSO control and parasite growth remaining, % of DMSO control (lower = more inhibition) data for 34 compounds are collected here from PubChem BioAssay (NCATS).

A short description of test [1]: qHTS profiling of the MIPE4 collection as inhibitors of Plasmodium falciparum (3D7) proliferation (AID 743344).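 Further: scaled between DMSO vehicle wells and 0.29 µM artemisinin as full inhibition.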 Conditions: P. falciparum 3D7 in erythrocytes, SYBR Green DNA fluorescence, 72 h; at 28.5 µM unless noted. The procedure, abridged:
(§1)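 Erythrocytes infected with P. falciparum (0.3% parasitemia, 2.5% hematocrit) incubated with compounds 72 h at 37 C, 5% CO2. Lysis with saponin/Triton buffer containing SYBR Green I, overnight at room temperature in the dark; DNA fluorescence (485/535 nm) normalised to 0.29 uM artemisinin and DMSO.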

A short description of test [2]: qHTS profiling of the MIPE4 collection as inhibitors of Plasmodium falciparum (DD2) proliferation (AID 743345). Particulars: P. falciparum Dd2 in erythrocytes, SYBR Green DNA, 72 h; at 28.5 µM unless noted. In outline:
as §1
For orientation: qHTS replaces the single test concentration by a dilution series.

In test [1], `Cn1cc(-c2ccc3ncc(Cc4ccc5ncccc5c4)n3n2)cn1` gave a parasite growth, % of DMSO control of 26.2%. For the same compound, the parasite growth remaining, % of DMSO control (lower = more inhibition) in test [2] came to 60.3%.
In the same order, the values of `O=C(C=CC#Cc1cccc(NS(=O)(=O)c2ccccc2)c1)NO` are 5.45% and 7.17%.
For `CCCc1nc(C(C)(C)O)c(C(=O)O)n1Cc1ccc(-c2ccccc2-c2nn[nH]n2)cc1`, the parasite growth, % of DMSO control in test [1] was 87.7%. Besides, the parasite growth remaining, % of DMSO control (lower = more inhibition) in test [2] stood at 93.7%.
In the same order, the values of `Cn1cnc(=N)c2[nH]cnc21` are 5.58% and 6.87%.
In the same order, the values of `Cc1cc(-c2nnc3n2CCCCC3)c(C)n1-c1ccccc1` are 23% and 36.9%.
In the same order, the values of `COc1cc2c(Nc3ccc(Cl)c(Cl)c3F)ncnc2cc1OCC1C[C@@H]2CN(C)C[C@H]2C1` are 6.7% and 7.75%.
Turning to `Nc1nc(=O)n([C@H]2C[C@H](O)[C@@H](CO)O2)cc1F`, in test [1], the parasite growth, % of DMSO control was 99.5%. Further, the parasite growth remaining, % of DMSO control (lower = more inhibition) in test [2] was found to be 95.7%.
Compound `Cc1[nH]c(C=C2C(=O)Nc3ccccc32)c(C)c1CCC(=O)O` yielded a parasite growth, % of DMSO control in test [1] of 7.83%. Further, the parasite growth remaining, % of DMSO control (lower = more inhibition) in test [2] is 176%.
`COc1cc(OC)cc(-c2ccc3ncc4ccc(=O)n(-c5ccc(N6CCNCC6)c(C(F)(F)F)c5)c4c3c2)c1` yielded a parasite growth, % of DMSO control in test [1] of 5.19%. For the same compound, the parasite growth remaining, % of DMSO control (lower = more inhibition) in test [2] is 5.58%.
In the same order, the values of `CC(O)(C#Cc1ccc2c(c1)N(c1nc(N)ncc1Cl)CC2)c1nccs1` (stereo not drawn) are 11.7% and 33.4%.
Compound `O=C(Nc1cc2cc[nH]c2cn1)c1ccccc1` returned a parasite growth, % of DMSO control in test [1] of 76.5%. For the same compound, the parasite growth remaining, % of DMSO control (lower = more inhibition) in test [2] was determined as 88%.
The compound `c1ccc(CNc2nc(NCc3ccccc3)c3ccccc3n2)cc1` showed a parasite growth, % of DMSO control in test [1] of 5.75%. Also, the parasite growth remaining, % of DMSO control (lower = more inhibition) in test [2] was found to be 7.99%.
In the same order, the values of `O=C1NCCc2[nH]c(-c3ccncc3)cc21` are 23.6% and 39%.
With `COc1ccnc2[nH]cc(C(=O)C(=O)N3CCN(C(=O)c4ccccc4)C[C@@H]3C)c12`, in test [1], the parasite growth, % of DMSO control amounted to 81%. Further, the parasite growth remaining, % of DMSO control (lower = more inhibition) in test [2] amounted to 98%.
In the same order, the values of `COc1cc(O)c2c(c1)C1OC1C[C@H](O)[C@H](O)C(=O)C=CC[C@H](C)OC2=O` (stereo partly drawn) are 5.71% and 10.6%.
In the same order, the values of `CC[C@H]1OC(=O)[C@H](C)[C@@H](O[C@H]2C[C@@](C)(OC)[C@@H](O)[C@H](C)O2)[C@H](C)[C@@H](O[C@@H]2O[C@H](C)C[C@H](N(C)C)[C@@H]2O)[C@](C)(OC)C[C@@H](C)C(=O)[C@H](C)[C@@H](O)[C@]1(C)O` are 46.8% and 44.2%.
In test [1], `CCc1cnn2c(NCc3ccc[n+]([O-])c3)cc(N3CCCC[C@@H]3CCO)nc12` came in with a parasite growth, % of DMSO control of 14.9%. The parasite growth remaining, % of DMSO control (lower = more inhibition) in test [2] was 14%.
For the compound `CC(C)n1cnc2c(NCCc3ccc(O)cc3)nc(-c3csc4ccccc34)nc21`, in test [1], the parasite growth, % of DMSO control amounted to 5.76%. Further, the parasite growth remaining, % of DMSO control (lower = more inhibition) in test [2] was 9.54%.
In the case of `C[C@H](NCc1ccc(OCc2cccc(F)c2)cc1)C(N)=O`, the parasite growth, % of DMSO control in test [1] worked out at 8.15%. For the same compound, the parasite growth remaining, % of DMSO control (lower = more inhibition) in test [2] is 6.14%.
In the same order, the values of `FC(F)(F)c1ccc(Nc2nc3ccc(Oc4ccnc(-c5ncc(C(F)(F)F)[nH]5)c4)cc3[nH]2)cc1` are 6.13% and 48.6%.
In the same order, the values of `C=CC[C@@H]1C=C(C)C[C@H](C)C[C@H](OC)[C@H]2O[C@@](O)(C(=O)C(=O)N3CCCC[C@H]3C(=O)O[C@H](C(C)=C[C@@H]3CC[C@H](O)[C@H](OC)C3)[C@@H](C)[C@@H](O)CC1=O)[C@@H](C)C[C@@H]2OC` are 8.55% and 8.99%.
For `O=C1NC(=O)C(=Cc2ccc3nccc(-c4ccncc4)c3c2)S1`, the parasite growth, % of DMSO control in test [1] was determined as 6.28%. Further, in test [2], the parasite growth remaining, % of DMSO control (lower = more inhibition) was 7.95%.
In the same order, the values of `C#C[C@]1(O)CC[C@@H]2[C@@H]3CCC4=CC(=O)CC[C@@H]4[C@H]3CC[C@@]21CC` are 28% and 79.2%.
In the same order, the values of `C[C@](Cc1c[nH]c2ccccc12)(NC(=O)OC1C2CC3CC(C2)CC1C3)C(=O)NC[C@H](NC(=O)CCC(=O)O)c1ccccc1` (stereo partly drawn) are 10% and 36.8%.
`COc1cc([C@@H]2c3cc4c(cc3[C@@H](O[C@@H]3O[C@@H]5CO[C@@H](c6cccs6)O[C@@H]5[C@H](O)[C@@H]3O)[C@H]3COC(=O)[C@H]23)OCO4)cc(OC)c1O` returned a parasite growth, % of DMSO control in test [1] of 5.39%. Besides, the parasite growth remaining, % of DMSO control (lower = more inhibition) in test [2] was 8.04%.
For the compound `C=C(C)[C@@H]1CC[C@]2(C)CC[C@]3(C)[C@H](CC[C@@H]4[C@@]5(C)CC[C@H](O)C(C)(C)[C@H]5CC[C@]43C)[C@@H]12`, the parasite growth, % of DMSO control in test [1] amounted to 44.1%. Besides, the parasite growth remaining, % of DMSO control (lower = more inhibition) in test [2] came to 92%.
In the same order, the values of `O=C1NC(O)CCN1[C@@H]1O[C@H](CO)[C@H](O)[C@H]1O` (stereo partly drawn) are 98.9% and 97.8%.
In the same order, the values of `C=CC(=O)Nc1cccc(Nc2nc(NC3CCC(N(C)C)CC3)nc3c2ncn3C(C)C)c1` (stereo not drawn) are 10.5% and 15.3%.
In the same order, the values of `CCN(C(=O)c1c(O)c2c(Cl)cccc2n(C)c1=O)c1ccccc1` are 94.2% and 108%.
For `N#CC(=Cc1ccc(O)c(O)c1)C(=O)NCc1ccccc1`, the parasite growth, % of DMSO control in test [1] turned out to be 42.9%. The parasite growth remaining, % of DMSO control (lower = more inhibition) in test [2] was 87.2%.
For `CC(=O)OC[C@@H]1O[C@@H](n2ccc(=O)[nH]c2=O)[C@H](OC(C)=O)[C@H]1OC(C)=O`, the parasite growth, % of DMSO control in test [1] worked out at 158%. The parasite growth remaining, % of DMSO control (lower = more inhibition) in test [2] was 115%.
The compound `OCCN1C[C@H](O)[C@@H](O)[C@H](O)[C@@H]1CO` displayed a parasite growth, % of DMSO control in test [1] of 96.1%. The parasite growth remaining, % of DMSO control (lower = more inhibition) in test [2] worked out at 131%.
In the same order, the values of `Cc1ccc(-n2[nH]c(C)c(N=Nc3cccc(-c4cccc(C(=O)O)c4)c3O)c2=O)cc1C` are 57% and 92.5%.
Consider `CC(=O)O[C@H]1C[C@@H]2CC[C@H]3[C@H]4C[C@H]([N+]5(C)CCCCC5)[C@@H](OC(C)=O)[C@@]4(C)CC[C@@H]3[C@@]2(C)C[C@H]1N1CCCCC1`, for which the parasite growth, % of DMSO control in test [1] turned out to be 40.5%. Moreover, the parasite growth remaining, % of DMSO control (lower = more inhibition) in test [2] is 64%.
